# Results reported in the supplement of paper PMC8728848.
# About 410 targets per protein were measured; listed, in parts, are those with the strongest signals and a random draw of the rest.
# B1: HHL-2 (Homo sapiens), P07307 (protein)
# chain: MAKDFQDIQQLSSEENDHPFHQGEGPGTRRLNPRRGNPFLKGPPPAQPLAQRLCSMVCFSLLALSFNILLLVVICVTGSQSEGHRGAQLQAELRSLKEAFSNFSSSTLTEVQAISTHGGSVGDKITSLGAKLEKQQQDLKADHDALLFHLKHFPVDLRFVACQMELLHSNGSQRTCCPVNWVEHQGSCYWFSHSGKAWAEAEKYCQLENAHLVVINSWEEQKFIVQHTNPFNTWIGLTDSDGSWKWVDGTDYRHNYKNWAVTQPDNWHGHELGGSEDCVEVQPDGRWNDDFCLQVYRWVCEKRRNATGEVA
# Target: Neu5Ac(b2-6)GalNAc
# Assay: glycan array binding signal (z-score within array); higher = stronger binding
# Details: glycan notation: IUPAC condensed, linker removed
# How it was run: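 Arrays were curated from the Consortium for Functional Glycomics database, 3228 in total, and kept only where the protein sequence was available. Binding is expressed as a within-array Z-score. This score was averaged across arrays of the same protein sequence at different concentrations or buffers and across linkers, and negative values can be read as non-binding.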
binder,measurement,value
B1,glycan array binding signal (z-score),-0.379
